This note sets out measurements from the supplement of paper PMC6555819.

The assay relates to VDR:RXRa (NR concentration 270 nM, RXRa partner concentration 90 nM). Briefly: PBM binding z-score (relative to random genomic background probes); higher = stronger binding; sequences stand for … in GC…GCGATTGACAGCGTAGAATGAAGG
Here is the method:
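Protein-binding microarray (Agilent 4x180K custom design, double-stranded 60-nt probes: 5' GC cap, 34-nt variable region, 24-nt constant primer region; full probe sequence given). Purified or IVT nuclear receptor:RXRα heterodimers (3:1 NR:RXRα, mostly 270:90 nM) or homodimers were incubated for 1 h in PBS with 2% milk and no ligand, then detected with Alexa488 antibodies. Fluorescence from o1-orientation probes (~5 replicates averaged) was converted to z-scores against 500 random hg19 background probes. Variable regions are seed direct-repeat (DR0–DR5) sites, all their single-nucleotide variants and half-site ablations.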
GAATATAGGTAATACAAGGTGAAAGTCCGATTGT displayed a PBM binding z-score of 0.758.
In turn, CAAACTAGGTCACAGAAGTCAAAGTCCGTGCGTA returned a PBM binding z-score of 3.91.
In the case of GCGACTGGGGCTTCAGCAGGTTACCATAACTTAA it was -0.361; in that of CGTCCAAGGTCAATGCTAGGTGAGTGAAAGCATT, 3.69; in that of GCATATAGGTAGTACAAGGTGAAAGTCCGATTGT, 0.154.
Turning to GCTATTAGTTGAAAGGGCCACCGAATGATTCTCG, the PBM binding z-score was -0.0971.
The figure for CCTACTGGGCCACGAAATGTCATTGATTCAGTGA is -0.452.
The figure for CGCCCAAGGTCATAGGAGGTCAGTGAAGACAGAT is 6.21; for CTCGAAAGCTCGGTTGAGGTGAGTATACGGATAA it is -0.326.
The figure for CCGACTGGGGCAAAGGTTACCAGACTCAGTACGA is 1.64; for TGAATTAGGTTATAAGATCAGGGAACGTTGCAAA it is -0.0623; for ACTATGAGTTGACTTAGGGCAACCGATACGACGC it is 1.16.
In turn, ACTATTAGTTGACTTAGGTCAACCGATACGACGC had a PBM binding z-score of 2.42.
The sequence CGTCCAAGGTCAGCTGGTCAGTGAAAGCGACGTG yielded a PBM binding z-score of 2.66.
In the case of ACAAGTTGGTCAGCTGAGGTCACACACAATTCGG it was 4.66.
In the case of ACTATTAGTAGAGACGAGGGCAACCGATAGGTTG it was 0.332; in that of TCGAGTAGGTTACCAATGTGGCATTCAGCTTTCT, -0.0444.
The figure for ATATGTAGGTTAGCTGGGGTCATACAGACTAGGC is 6.08.
Consider CTCGAAAGGTCGGTTCAGGTGAGTATACGGATAA, for which the PBM binding z-score was found to be 2.71.
The figure for ACTAGTTGGTCAGCTGACGTCACACACAATTCGG is 0.0123; for CCTAGCAGGCCAGTCTGGGTCACTCAAGGCTTGA it is 0.512.
On to CGTCAAAGTTCACGGTAACGTAACAGAAAGCAGC, for which the PBM binding z-score was 4.74.
In the case of ACTCTGAGGACAAAGGTCAGAGCTACGCCAGTGA it was 3.49; in that of AGAACGAGGGCACGTTGAGTTGATAGCAGAGTAG, 2.32.
ACTAGCAGGCCAAATTTGGGTCACTCAAACAAAG returned a PBM binding z-score of 0.734.
In the case of CGTCCAAGGTCATAGTAGGTCAGTGAAGACAGAT it was 5.64.
As for GGAACAAGGGCATTCGAGTTGATAGCATGGCGAT, the PBM binding z-score came out at 3.12.
The figure for CCGACTGGCGCAAGGTTACCATAACGCACAGCCA is 0.151.
The figure for TCATATAAGTAAAGGTGAAAGTCGAACGATATGA is 0.925.
The figure for ATCTCTAGGTAAAAGTTCAGTGCATCCCGAGGAT is 1.69.
GCATATAGGTAATACAAGATGAAAGTCCGATTGT showed a PBM binding z-score of -0.0142.
The figure for ACTTGCAGGCCAAGTTTGGGTCACTCAAACAAAG is 0.755.
For GGAACGAGGGCAAGTTGATACCAGAGTTTGATGG, the PBM binding z-score stood at 1.1.
In the case of TTACCGAGGTGAGCTGAGGTCGTTGATCCAACTC it was 4.51; in that of AGACTGAGGTTATACGTAGATCAGGGAAGAAAGT, 1.42.
In turn, TCATATAGGTAATACAAGTGAAAGTCGGCATCTA gave a PBM binding z-score of 1.24.
ACTATAAGTTGACTTAGGGCAACCGATACGACGC had a PBM binding z-score of 0.769.
As for CCGACTGGGGCATAGGGTTACCATAAGCCAGCCC, the PBM binding z-score is 0.304.
In the case of ACTATTAGTTGAGACGAGGGCAACCCATAGGTTG it was 0.697; in that of CGAACTAGGTCAGAACAGCACAGTGAAGGATGAT, 0.261.
